Test systems include DU-145 prostate; K-562 leukemia; MALME-3M melanoma; MDA-MB-231 breast; RXF 393 renal; SF-268 CNS; SF-295 CNS; SF-539 CNS; UACC-257 melanoma; M14 melanoma.
Assay in all cases: NCI-60 one-dose screen, 48 h (100 = growth as untreated, 0 = no growth, -100 = all killed)
Settings in all cases: 10 µM unless noted

Each structure is given as a SMILES string. This is part of a sample that, as a whole, favours compounds with a hit. Of some 83,000 tested, about 20% had one in any assay.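 Step 1: grow cells in 96-well plates. Step 2: add test compound at a single concentration. Step 3: incubate 48 h. Step 4: record percent growth.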 Values without a mark were called inactive. Calls of active or inactive are those of the source. How the source made its calls: active means growth percent below 10; inactive means the rest.

Turning to `Cc1cc(N(CCCNc2ccnc3cc(Cl)ccc23)Cc2ccco2)nc(N2CCOCC2)n1`, the growth was 74.7% with DU-145 prostate; 26.9% with K-562 leukemia; 92.8% in the assay on MALME-3M melanoma; 58.5% with MDA-MB-231 breast; 71% in the assay on RXF 393 renal; 77.7% in the assay with SF-268 CNS. The growth in the assay with SF-295 CNS was 62.7%; in the assay on SF-539 CNS, 51.1%; in the assay on UACC-257 melanoma it was 106%; in the assay on M14 melanoma, 72.5%.
Regarding `Cc1cc(N(CCNc2ccnc3cc(Cl)ccc23)Cc2ccco2)nc(Cl)n1`, the growth is 19.6% with DU-145 prostate; -54.5% (active) with K-562 leukemia; -64.6% (active) in the assay on MALME-3M melanoma; -75.4% (active) in the assay on MDA-MB-231 breast; -79.8% (active) with RXF 393 renal; 30.9% in the assay on SF-268 CNS. Moreover, the growth is -75% (active) in the assay with SF-295 CNS, -80.8% (active) with SF-539 CNS, -29.2% (active) with UACC-257 melanoma and -64.9% (active) in the assay with M14 melanoma.
Turning to `COc1ccc(-c2nc(SCC(=O)Nc3ccc(C(C)=O)cc3)[nH]c(=O)c2C#N)cc1`, the growth in the assay with DU-145 prostate was 106%; in the assay with K-562 leukemia it was 98.8%; in the assay with MALME-3M melanoma, 103%; in the assay with MDA-MB-231 breast, 95.2%; in the assay with RXF 393 renal, 108%; in the assay with SF-268 CNS, 101%. For the same compound, the growth was 95.1% in the assay on SF-295 CNS, 97.6% in the assay on SF-539 CNS, 84.7% in the assay with UACC-257 melanoma and 87.6% in the assay with M14 melanoma.
Take `Cn1cc(-c2csc(-c3cn(CCNC(=O)OC(C)(C)C)c4ccc(F)cc34)n2)c2cccnc21`: the growth with DU-145 prostate is 94.2%; in the assay with K-562 leukemia it was 56.4%; in the assay on MALME-3M melanoma, 83.2%; in the assay with MDA-MB-231 breast, 78.4%; with RXF 393 renal it was 105%; in the assay with SF-268 CNS, 81.4%. For the same compound, the growth was 86.2% in the assay with SF-295 CNS, 81.7% in the assay on SF-539 CNS, 94.2% with UACC-257 melanoma and 52.3% with M14 melanoma.
On to `O=C(NCN1C(=O)c2cccc3cccc(c23)C1=O)N1CCC(Cc2ccccc2)CC1`, for which the growth in the assay with DU-145 prostate is 106%; with K-562 leukemia, 90.2%; in the assay with MALME-3M melanoma, 96.6%; in the assay with MDA-MB-231 breast it was 98.2%; in the assay on RXF 393 renal, 107%; in the assay with SF-268 CNS, 100%. In addition, the growth is 96.8% with SF-295 CNS, 102% in the assay on SF-539 CNS, 103% in the assay with UACC-257 melanoma and 92.5% in the assay on M14 melanoma.
For `CC(C)(C)c1nc(-c2ccc(O)c(O)c2)cs1`, the growth with DU-145 prostate is 66.3%; in the assay with K-562 leukemia, 50%; in the assay on MALME-3M melanoma it was 86.8%; with MDA-MB-231 breast, 54.3%; with RXF 393 renal, 72%; in the assay on SF-268 CNS it was 67.1%. Besides, the growth with SF-295 CNS is 61.6%; in the assay with SF-539 CNS, 57.7%; in the assay on UACC-257 melanoma it was 76.2%; with M14 melanoma it was 43.2%.
On to `COc1ccc(-c2c(-c3nc4ccc(N5CCOCC5)cc4[nH]3)[nH]c(C)c2C(C)=O)cc1`, for which the growth was 74.6% in the assay with DU-145 prostate; 35.1% with K-562 leukemia; 36.4% with MALME-3M melanoma; 37.5% with MDA-MB-231 breast; 44.8% with RXF 393 renal; 70.3% in the assay with SF-268 CNS. Further, the growth in the assay on SF-295 CNS is 35.7%; with SF-539 CNS, 36.9%; in the assay on UACC-257 melanoma, 44.7%; in the assay with M14 melanoma, 35.6%.
`COc1ccc(C2C(C#N)=C(N)Oc3c2sc2c(F)cccc32)cc1` (stereo not given): the growth was 17.3% in the assay with DU-145 prostate; 9.11% (active) with K-562 leukemia; 65.4% with MALME-3M melanoma; 41% in the assay on MDA-MB-231 breast; -8.26% (active) with RXF 393 renal; 42.6% with SF-268 CNS. Also, the growth in the assay on SF-295 CNS was 20.2%; with SF-539 CNS it was 1.03% (active); with UACC-257 melanoma, 64.9%; with M14 melanoma, -15.6% (active).
As to `CCCCC[C@H]1C/C=C2/C(=O)C=C[C@@H]2C/C=C\CCCC(=O)O[C@@H](CCCCC)C/C=C2/C(=O)C=C[C@@H]2C/C=C\CCCC(=O)O1`, the growth is -93.1% (active) with DU-145 prostate; -45.3% (active) in the assay on K-562 leukemia; -78.4% (active) in the assay on MALME-3M melanoma; -50.1% (active) with MDA-MB-231 breast; -92.4% (active) in the assay with RXF 393 renal; -78.7% (active) in the assay on SF-268 CNS. Besides, the growth in the assay with SF-295 CNS is -45% (active); in the assay with SF-539 CNS it was -89.5% (active); in the assay on UACC-257 melanoma, -61.7% (active); in the assay with M14 melanoma, -82.8% (active).
Regarding `C=COCCCCCCCCCCCCCCCCCC`, the growth with DU-145 prostate is 106%; in the assay with K-562 leukemia it was 119%; in the assay with MALME-3M melanoma, 109%; with MDA-MB-231 breast, 90.4%; in the assay with RXF 393 renal, 119%; with SF-268 CNS it was 101%. For the same compound, the growth in the assay on SF-295 CNS was 118%; with SF-539 CNS it was 96.4%; in the assay on UACC-257 melanoma, 92.2%; in the assay on M14 melanoma, 113%.
Regarding `O=C1c2ccccc2NC(c2cn(-c3ccccc3)nc2-c2cccnc2)N1Cc1ccccc1` (stereo not given), the growth in the assay with DU-145 prostate is 101%; in the assay on K-562 leukemia, 96.8%; with MALME-3M melanoma, 119%; in the assay with MDA-MB-231 breast it was 94.3%; with RXF 393 renal, 97.6%; in the assay with SF-268 CNS, 84.8%. Also, the growth is 92% in the assay with SF-295 CNS, 95.6% with SF-539 CNS, 123% in the assay with UACC-257 melanoma and 106% in the assay with M14 melanoma.
As to `COC(=O)C(Cc1ccccc1)n1cc(COc2nc(Cl)nc(Nc3ccc(Cl)cc3)n2)nn1` (stereo not given), the growth is 81.5% with DU-145 prostate; 90.6% with K-562 leukemia; 89.4% in the assay with MALME-3M melanoma; 94% in the assay on MDA-MB-231 breast; 101% in the assay with RXF 393 renal; 97.8% in the assay with SF-268 CNS. For the same compound, the growth was 101% with SF-295 CNS, 97.4% with SF-539 CNS, 94.7% in the assay with UACC-257 melanoma and 91.5% in the assay on M14 melanoma.
Consider `N=c1c(S(=O)(=O)c2ccccc2)cc2c(=O)n3ccccc3nc2n1C1CCCC1`, for which the growth in the assay with DU-145 prostate is 93.2%; with K-562 leukemia, 76.6%; with MALME-3M melanoma, 108%; with MDA-MB-231 breast it was 64%; in the assay with RXF 393 renal, 86%; in the assay with SF-268 CNS, 83.5%. In addition, the growth was 91.2% with SF-295 CNS, 83.7% in the assay on SF-539 CNS, 111% in the assay with UACC-257 melanoma and 110% with M14 melanoma.

Values taken from PubChem BioAssay (NCI).
